Measured values from PubChem BioAssay (NCI).
Compounds without any hit were thinned out: in the full panel of roughly 83,000, 20% have a hit.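 Interpretation: 100, growth as untreated; towards 0, rising growth inhibition; 0, no net growth; 0 to -100, cell death. Compounds scoring below 10 were considered active.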 A number with no mark means an inactive call. The source made the active and inactive calls.

The molecules below were run on MDA-MB-468 breast (assay: NCI-60 one-dose screen, 48 h (100 = growth as untreated, 0 = no growth, -100 = all killed)). Settings: 10 µM unless noted.

| SMILES | growth |
| --- | --- |
| CC(C)Sc1nc(Cl)c(C#N)c(-c2ccc(F)cc2)n1 | 98.9% |
| Cc1oc2ccc(O)c(CN3CCCCCC3)c2c1C(=O)Nc1ccc(C(F)(F)F)cc1 | 5.74% (active) |
| COc1ccc(-c2nn(-c3cccc(Cl)c3)cc2/C=C2\NC(=S)N(c3ccc(Cl)cc3)C2=O)cc1 | -56.7% (active) |
| CCOC(=O)c1cn2c3c(cccc3c1=O)C(=O)/C(=C/c1cccc(Cl)c1Cl)C2 | 106% |
